VACV mCherry inh: qHTS for Stage-Specific Inhibitors of Vaccinia Orthopoxvirus: mCherry Reporter Primary qHTS; 310,000 tested, 0.63% active; Vaccinia virus mCherry reporter infection, fluorescence; AID 720579, 2013; Potency, µM (doses to about 36.5 µM), for the others: at the top dose activity change, negative = inhibition, actives largely listed as inhibitors; calls by dose curve; tested in A549 cells; also: potency is read from the fitted curve at half-maximal effect; nearly all actives have a fitted effect of over 35% in size
LASV entry inh: qHTS for Inhibitors of binding or entry into cells for Lassa Virus | Lassa virus pseudotype entry inhibition, cell reporter | Potency, µM (top dose mostly 37.9 µM), for inactives: at the top dose activity change, negative = inhibition, usual class: inhibitors | 300,000 tested, 1.2% active | AID 540256, 2011; calls by dose curve; tested in HEK293 cells; also: potency is read from the fitted curve at half-maximal effect; nearly all actives have a fitted effect of over 50% in size
MARV entry inh: qHTS for inhibitors of binding or entry into cells for Marburg Virus | Marburg virus pseudotyped entry inhibition, cell reporter | Potency, µM (series often up to 37.8 µM), inactives show at the highest dose activity change, negative = inhibition, most hits filed as inhibitors | 300,000 tested, 1.8% active; calls by dose curve; tested in HEK293 cells; also: potency is read from the fitted curve at half-maximal effect
Vaccinia Venus: qHTS for Stage-Specific Inhibitors of Vaccinia Orthopoxvirus: Venus Reporter Primary qHTS | 330,000 tested, 0.46% active | Vaccinia virus Venus reporter expression, fluorescence | Potency, µM (highest dose often 36.5 µM), for the others: top-dose activity change, negative = inhibition, actives largely listed as inhibitors; calls by dose curve; tested in A549 cells; also: potency is read from the fitted curve at half-maximal effect; nearly all actives have a fitted effect of over 30% in size
HCV inh: qHTS Assay for Inhibitors of Hepatitis C Virus (HCV); Huh7.5.1 HCVcc-Cre infection, luciferase reporter, 44 h; Potency, µM (highest dose often 41.8 µM), inactives show at the top dose activity change, negative = inhibition, actives largely listed as inhibitors; 340,000 tested, 3.4% active; AID 651820, 2012; active = well fitted inhibition curve with a large enough effect; inconclusive = small, poorly fitted or top-dose-only effect, or another doubt; inactive = no such curve, though single readings can be large or run the other way; also: potency is read from the fitted curve at half-maximal effect
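Cells seeded at 1,000/well and cultured 4 h, then compounds added followed by HCVcc-Cre virus (~0.5 moi). After 44 h further culture, luciferase substrate was added, plates held 15 min at room temperature, and luminescence read for 15 sec.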
HCMV inh: qHTS Assay for inhibitors of the human cytomegalovirus (HCMV); HFF cells, HCMV-luciferase reporter, 72 h; active compounds read low; activity change, negative = inhibition, % at 57.5 µM; 410,000 tested, 4.5% active; in the data active = activity change below about -60%; inconclusive = no clear call, values can overlap the other calls; inactive = above about -39%
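Inhibition of viral replication was scored as loss of reporter luminescence in HFFs infected with HCMV-luciferase (MOI 1 PFU/cell) for 72 h; compounds tested at 2 doses, normalized to buffer and Salinomycin controls.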
* = called active by the depositor; ! = repeats disagree; [ ] = remark or other dose. Compounds with a hit are over-represented: about 7.8% of the library has one in this group of screens. % is scaled to controls: 0 for no effect and ±100 for the full control effect.

O=c1c2ccccc2c(-c2cccc(C(F)(F)F)c2)nn1-c1ccccc1 was read as VACV mCherry inh -12%, LASV entry inh inconclusive, MARV entry inh inconclusive, Vaccinia Venus -13%, HCV inh 8% and HCMV inh -4.
For COc1ccc(-n2ncc3c(N4CCN(Cc5ccccc5)CC4)ncnc32)cc1 the results were VACV mCherry inh inconclusive, LASV entry inh inconclusive, MARV entry inh inconclusive, Vaccinia Venus inconclusive, HCV inh inconclusive and HCMV inh -95*.
`COc1ccc(C(CCNCc2ccc(N(C)C)cc2)C(C)C)cc1` (stereo not drawn) gave HCV inh inconclusive and HCMV inh -75*.
CCOc1ccc(N(CC(=O)NCc2cccs2)S(=O)(=O)c2c(C)noc2C)cc1 was read as VACV mCherry inh 11%, MARV entry inh 5%, Vaccinia Venus -5%, HCV inh -17% and HCMV inh -60*.
`COc1cc(CC(NC(C)=O)C(=O)NC2CCN(S(=O)(=O)c3ccc(NC(C)=O)cc3)CC2)cc(OC)c1` (stereo not drawn) gave VACV mCherry inh 0%, MARV entry inh 11%[46.1 µM], Vaccinia Venus -12%, HCV inh 7% and HCMV inh -72*.
`O=C(/C=C/c1ccc([N+](=O)[O-])cc1)c1cccs1` gave VACV mCherry inh inactive, Vaccinia Venus 3%, HCV inh 0% and HCMV inh -76*.
For CCN1CCN(Cc2ccc(NC(=O)c3ccc(C)c(/C=C/c4cnc(Nc5cc(N6CCNCC6)nc(C)n5)cn4)c3)cc2C(F)(F)F)CC1 the results were VACV mCherry inh inconclusive, Vaccinia Venus 8.9µM* and HCV inh inconclusive.
COc1ccc(C23CC4CC(CC(C4)C2)C3)cc1C(=O)NCCN(C)C was read as HCV inh -6% and HCMV inh -70*.
For C=Cc1ccc(Cn2nc(-c3ccc(C)c(S(=O)(=O)N(CC)CC)c3)ccc2=O)cc1 the results were VACV mCherry inh -23%, LASV entry inh -2%[46.1 µM], MARV entry inh inconclusive, Vaccinia Venus -17% and HCMV inh 11.
Screening CC(=O)Nc1cccc(C#Cc2cncnc2Nc2ccc(OCc3cccc(F)c3)c(Cl)c2)c1 returned LASV entry inh 16µM*.
COc1cc(C(=O)c2cc3c(cc2C)OCO3)cc(OC)c1OC was read as VACV mCherry inh -1%, Vaccinia Venus inconclusive and HCMV inh -68*.
COc1ccccc1CNC(=O)CCCn1nc(C)c2sc3ccccc3c2c1=O was read as VACV mCherry inh -3%, LASV entry inh 6%[46.1 µM], MARV entry inh -4%[46.1 µM], Vaccinia Venus -5% and HCMV inh 10.
Screening Cc1cccc(N=Nc2c(N)n[nH]c2-c2ccc(Cl)cc2)c1 returned LASV entry inh -7%, MARV entry inh inconclusive, HCV inh inconclusive and HCMV inh inconclusive.
`COc1ccc(CCNC(=O)Cn2nc(-c3ccc(Cl)cc3)ccc2=O)cc1OC` gave VACV mCherry inh -18%, LASV entry inh 15%[46.1 µM], Vaccinia Venus -7% and HCMV inh inconclusive.
For COc1cc(Nc2nc3c(S(=O)(=O)c4ccccc4)nnn3c3ccc(Cl)cc23)cc(OC)c1 the results were VACV mCherry inh -9%, MARV entry inh 14%[46.1 µM], Vaccinia Venus -9% and HCMV inh -11.
Screening COc1cccc(/C=N/Nc2snc(SC)c2C#N)c1 returned LASV entry inh 5.6µM*, MARV entry inh inconclusive, Vaccinia Venus inconclusive, HCV inh -31% and HCMV inh 6.
Screening N#CC1=C(SCC(=O)c2ccc(Cl)cc2)NC2=C(C(=O)CCC2)C1c1ccco1 (stereo not drawn) returned VACV mCherry inh inconclusive, LASV entry inh inconclusive, MARV entry inh inconclusive, Vaccinia Venus inconclusive, HCV inh inconclusive and HCMV inh -40.
Screening O=C(/C=C/c1ccc(F)cc1)Nc1cccc(S(=O)(=O)N2CCOCC2)c1 returned VACV mCherry inh -18%, LASV entry inh -27%, MARV entry inh inconclusive, Vaccinia Venus -29%, HCV inh 10µM* and HCMV inh -3.
For CCN1C(=O)[C@@H]2[C@@H](c3ccc(-c4ccc(Cl)c(Cl)c4)c(OC)c3)N3CCC[C@@]3(C(=O)OC)[C@@H]2C1=O the results were VACV mCherry inh -9%, Vaccinia Venus inconclusive, HCV inh 10µM* and HCMV inh 100.
Screening Cc1ccc(S(=O)(=O)N2CCN(c3nc(-c4ccnnc4)nc4ccccc34)CC2)cc1 returned VACV mCherry inh inactive and Vaccinia Venus -12%.
Cc1cccc(C)c1NC(=O)c1ccc([N+](=O)[O-])s1 was read as VACV mCherry inh inconclusive, LASV entry inh 5%, MARV entry inh -8%, Vaccinia Venus inconclusive, HCV inh 10µM* and HCMV inh inconclusive.
`C=CC[C@@H](Cc1ccc(F)cc1)C(=O)OC[C@@H]1CCCN1C(=O)[C@H](CC=C)CC(=O)N(CCO)Cc1ccccc1` gave VACV mCherry inh -16%, Vaccinia Venus inconclusive, HCV inh 1.4µM* and HCMV inh -36.
Screening O=C(Nc1ccc2c(c1)OCO2)C1C=CC(Br)O1 (stereo not drawn) returned MARV entry inh 20%.
Screening CCN1CCN(C(c2ccccc2Cl)c2sc3nc(-c4ccco4)nn3c2O)CC1 (stereo not drawn) returned VACV mCherry inh -11%, LASV entry inh 6%[46.1 µM], Vaccinia Venus -11% and HCMV inh 11.
For Cc1cc(C)cc(N(CC(=O)NCCc2ccc(Cl)cc2)S(=O)(=O)c2c(C)noc2C)c1 the results were VACV mCherry inh -14%, LASV entry inh -1%[46.1 µM], MARV entry inh 8%[46.1 µM], Vaccinia Venus -3% and HCMV inh -2.
CCOc1ccc(C(C(=O)NC2CCCC2)N(Cc2ccccc2)C(=O)c2nsc(Cl)c2Cl)cc1 (stereo not drawn) was read as HCV inh inconclusive and HCMV inh 6.
`Cc1ccc(C2=NCC(C)n3nc4cc(C(F)(F)F)ccc4c32)cc1` (stereo not drawn) gave HCMV inh 59.
CCC(=O)C1=C(c2ccc(Cl)cc2)N(C(=O)CC)n2c(C)nnc2S1 was read as VACV mCherry inh inactive[7.34 µM], LASV entry inh 0%[46.1 µM], Vaccinia Venus -13%[7.34 µM] and HCMV inh -99*.
Screening Cc1nc(SCc2nc3ccccc3[nH]2)c2oc3ccc(Br)cc3c2n1 returned HCMV inh -16.
COc1ccc(C2CC(c3cccs3)=NN2C(=O)c2ccc(Br)o2)cc1 (stereo not drawn) was read as VACV mCherry inh inconclusive, LASV entry inh 8%, MARV entry inh inconclusive, Vaccinia Venus -23%, HCV inh 10µM* and HCMV inh inconclusive.
CCCCCCn1c(=O)[nH]c2c(c1=O)CCC2 was read as VACV mCherry inh inactive, LASV entry inh -15%[46.1 µM], MARV entry inh 6%[46.1 µM], Vaccinia Venus -11%, HCV inh -5% and HCMV inh 19.

Compound activity (PubChem BioAssay)
